In PubChem BioAssay AID1159580 (chemical genetic matrix, 2015):
The whole screen tested about 5,500 compounds, of which about 2,000 (36%) were called active. About 18% were inconclusive and are not listed. Cut-off read from the data, not from the text of the source: active = normalized growth mostly below about 0.91 (no sharp cut-off); inconclusive = no clear call, values can overlap the other calls; inactive = mostly above about 0.92. The list shows a part of the results.

Assay: chemical genetic growth profiling, strain panel (AID 1159580);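 note: tested at 20 µM; growth read once vehicle control cultures reached saturation at 30 °C; 1 = growth at the plate median or of vehicle wells; lower values mean less growth of the strain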
Settings: growth OD
[1] = S. cerevisiae deletion strains, locus YAL013W, strain DEP1, stronger effect = lower value
[2] = S. cerevisiae deletion strains, locus YBR229C, strain ROT2, stronger effect = lower value
[3] = S. cerevisiae deletion strains, locus YDL101C, strain DUN1, stronger effect = lower value
[4] = S. cerevisiae deletion strains, locus YDR150W, strain NUM1, stronger effect = lower value
[5] = S. cerevisiae deletion strains, locus YEL061C, strain CIN8, stronger effect = lower value
[6] = S. cerevisiae deletion strains, locus YGR078C, strain PAC10, stronger effect = lower value
[7] = S. cerevisiae deletion strains, locus YHR030C, strain SLT2, stronger effect = lower value
[8] = S. cerevisiae deletion strains, locus YJR043C, strain POL32, stronger effect = lower value
[9] = S. cerevisiae deletion strains, locus YJR075W, strain HOC1, stronger effect = lower value
[10] = S. cerevisiae deletion strains, locus YKL190W, strain CNB1, stronger effect = lower value
[11] = S. cerevisiae deletion strains, locus YLR039C, strain RIC1, stronger effect = lower value
[12] = S. cerevisiae deletion strains, locus YLR262C, strain YPT6, stronger effect = lower value
[13] = S. cerevisiae deletion strains, locus YMR263W, strain SAP30, stronger effect = lower value
[14] = S. cerevisiae deletion strains, locus YMR307W, strain GAS1, stronger effect = lower value
[15] = S. cerevisiae deletion strains, locus YNL153C, strain GIM3, stronger effect = lower value
[16] = S. cerevisiae deletion strains, locus YNL322C, strain KRE1, stronger effect = lower value
[17] = S. cerevisiae deletion strains, locus YPL055C, strain LGE1, stronger effect = lower value
[18] = S. cerevisiae deletion strains, locus YPL241C, strain CIN2, stronger effect = lower value
[19] = S. cerevisiae deletion strains, locus YGR229C, strain SMI1, stronger effect = lower value

Measured: normalized growth

O=C(O)CCS(=O)(=O)/C=C/c1ccccc1
inactive: [1] 0.995 | [2] 0.989 | S. cerevisiae deletion strains, locus YCL061C, strain MRC1, stronger effect = lower value 1 | [3] 1.04 | [4] 0.984 | [5] 1 | [6] 1.02 | [7] 0.996 | S. cerevisiae deletion strains, locus YHR087W, strain rtc3, stronger effect = lower value 1.01 | S. cerevisiae deletion strains, locus YJL187C, strain SWE1, stronger effect = lower value 0.992 | [8] 0.989 | [9] 1 | [10] 0.979 | [11] 0.989 | S. cerevisiae deletion strains, locus YLR058C, strain SHM2 (second series), stronger effect = lower value 0.982 | S. cerevisiae deletion strains, locus YLR085C, strain ARP6, stronger effect = lower value 0.988 | [12] 1 | S. cerevisiae deletion strains, locus YML094W, strain GIM5, stronger effect = lower value 1.11 | S. cerevisiae deletion strains, locus YMR219W, strain ESC1, stronger effect = lower value 0.991 | [13] 0.955 | [14] 0.951 | [15] 1.01 | S. cerevisiae deletion strains, locus YNL298W, strain CLA4 (second series), stronger effect = lower value 0.997 | [16] 0.992 | S. cerevisiae deletion strains, locus YNR030W, strain Alg12, stronger effect = lower value 1.03 | [17] 1.02 | [18] 1.12 | S. cerevisiae deletion strains, locus YPR135W, strain CTF4, stronger effect = lower value 1.08

O=c1cc(O)cc(/C=C/c2ccc(O)c(O)c2)o1
inactive: [1] 0.981 | S. cerevisiae deletion strains, locus YAL040C, strain CLN3, stronger effect = lower value 0.986 | S. cerevisiae deletion strains, locus YCL061C, strain MRC1 (second series), stronger effect = lower value 0.988 | [4] 0.978 | S. cerevisiae deletion strains, locus YDR363W, strain ESC2, stronger effect = lower value 0.995 | S. cerevisiae deletion strains, locus YER002W, strain NOP16, stronger effect = lower value 0.999 | [6] 0.985 | [19] 0.966 | [9] 0.988 | [13] 1 | [14] 1.01 | S. cerevisiae deletion strains, locus YNL175C, strain NOP13, stronger effect = lower value 0.988 | S. cerevisiae deletion strains, locus YNL197C, strain WHI3, stronger effect = lower value 0.986 | S. cerevisiae deletion strains, locus YNL224C, strain SQS1, stronger effect = lower value 1.02 | S. cerevisiae deletion strains, locus YOR083W, strain WHI5 (second series), stronger effect = lower value 0.975 | [17] 0.978

COc1ccc(/C=C/c2cc(O)cc(O[C@@H]3O[C@H](CO)[C@@H](O)[C@H](O)[C@H]3O)c2)cc1O
inactive: [1] 1 | S. cerevisiae deletion strains, locus YBR021W, strain FUR4, stronger effect = lower value 0.999 | [2] 1.01 | S. cerevisiae deletion strains, locus YCL029C, strain bik1, stronger effect = lower value 1.02 | S. cerevisiae deletion strains, locus YDL035C, strain GPR1, stronger effect = lower value 1.02 | S. cerevisiae deletion strains, locus YDL074C, strain BRE1, stronger effect = lower value 1.01 | [3] 1.02 | S. cerevisiae deletion strains, locus YDL134C, strain PPH21, stronger effect = lower value 1.01 | S. cerevisiae deletion strains, locus YDL185W, strain tfp1, stronger effect = lower value 1.02 | S. cerevisiae deletion strains, locus YDL192W, strain arf1, stronger effect = lower value 1.02 | S. cerevisiae deletion strains, locus YDR101C, strain arx1, stronger effect = lower value 1.01 | [4] 1.01 | S. cerevisiae deletion strains, locus YDR162C, strain NBP2, stronger effect = lower value 1.02 | S. cerevisiae deletion strains, locus YDR318W, strain mcm21, stronger effect = lower value 1.03 | S. cerevisiae deletion strains, locus YDR388W, stronger effect = lower value 1.01 | S. cerevisiae deletion strains, locus YDR502C, strain sam2, stronger effect = lower value 1.02 | [5] 1 | S. cerevisiae deletion strains, locus YER110C, stronger effect = lower value 1.03 | S. cerevisiae deletion strains, locus YER155C, strain BEM2, stronger effect = lower value 0.995 | S. cerevisiae deletion strains, locus YER167W, strain BCK2, stronger effect = lower value 1.03 | S. cerevisiae deletion strains, locus YGL078C, strain dbp3, stronger effect = lower value 1.02 | S. cerevisiae deletion strains, locus YGL086W, strain mad1, stronger effect = lower value 1.03 | S. cerevisiae deletion strains, locus YGL248W, strain PDE1, stronger effect = lower value 1.01 | [6] 1.03 | S. cerevisiae deletion strains, locus YGR135W, strain pre9, stronger effect = lower value 1.01 | [19] 0.988 | S. cerevisiae deletion strains, locus YGR252W, strain gcn5, stronger effect = lower value 1.06 | [7] 1 | S. cerevisiae deletion strains, locus YHR079C, strain IRE1 (second series), stronger effect = lower value 1.02 | S. cerevisiae deletion strains, locus YHR094C, strain hxt1, stronger effect = lower value 1.02 | S. cerevisiae deletion strains, locus YHR129C, strain ARP1, stronger effect = lower value 1.01 | S. cerevisiae deletion strains, locus YHR200W, strain rpn10, stronger effect = lower value 1.03 | S. cerevisiae deletion strains, locus YIL066C, strain RNR3, stronger effect = lower value 1.02 | S. cerevisiae deletion strains, locus YIL073C, strain SPO22, stronger effect = lower value 1.06 | S. cerevisiae deletion strains, locus YIL125W, strain kgd1, stronger effect = lower value 0.999 | S. cerevisiae deletion strains, locus YIR030C, strain dcg1, stronger effect = lower value 1.01 | S. cerevisiae deletion strains, locus YJL095W, strain BCK1, stronger effect = lower value 1.01 | S. cerevisiae deletion strains, locus YJL134W, strain LCB3, stronger effect = lower value 1.01 | S. cerevisiae deletion strains, locus YJL168C, strain set2, stronger effect = lower value 1.01 | S. cerevisiae deletion strains, locus YJL187C, strain SWE1 (second series), stronger effect = lower value 1.01 | [8] 1.01 | [9] 0.973 | S. cerevisiae deletion strains, locus YKL009W, strain mrt4, stronger effect = lower value 1.03 | S. cerevisiae deletion strains, locus YKL068W, stronger effect = lower value 1.02 | S. cerevisiae deletion strains, locus YKL085W, strain MDH1 (second series), stronger effect = lower value 1.04 | S. cerevisiae deletion strains, locus YKL085W, strain MDH1, stronger effect = lower value 1.04 | [10] 1 | S. cerevisiae deletion strains, locus YKR001C, strain vps1, stronger effect = lower value 1.03 | [11] 1.04 | S. cerevisiae deletion strains, locus YLR058C, strain SHM2, stronger effect = lower value 1.01 | S. cerevisiae deletion strains, locus YLR102C, strain apc9, stronger effect = lower value 1.02 | [12] 1.05 | S. cerevisiae deletion strains, locus YLR268W, strain sec22, stronger effect = lower value 1.02 | S. cerevisiae deletion strains, locus YLR330W, strain CHS5, stronger effect = lower value 1.01 | S. cerevisiae deletion strains, locus YLR342W, strain FKS1 (second series), stronger effect = lower value 1.05 | S. cerevisiae deletion strains, locus YLR371W, strain rom2, stronger effect = lower value 1.01 | S. cerevisiae deletion strains, locus YLR418C, strain cdc73, stronger effect = lower value 0.987 | S. cerevisiae deletion strains, locus YML016C, strain PPZ1, stronger effect = lower value 1.02 | S. cerevisiae deletion strains, locus YML032C, strain rad52, stronger effect = lower value 1.01 | S. cerevisiae deletion strains, locus YML124C, strain tub3, stronger effect = lower value 1.01 | S. cerevisiae deletion strains, locus YMR078C, strain ctf18, stronger effect = lower value 1.02 | S. cerevisiae deletion strains, locus YMR223W, strain ubp8, stronger effect = lower value 1.03 | [13] 1.02 | [14] 1.04 | S. cerevisiae deletion strains, locus YNL067W, strain RPL9B, stronger effect = lower value 1.01 | S. cerevisiae deletion strains, locus YNL128W, strain TEP1, stronger effect = lower value 1.02 | [15] 1.02 | S. cerevisiae deletion strains, locus YNL233W, strain BNI4, stronger effect = lower value 1.01 | S. cerevisiae deletion strains, locus YNL250W, strain rad50, stronger effect = lower value 1.03 | S. cerevisiae deletion strains, locus YNL271C, strain bni1, stronger effect = lower value 1.03 | S. cerevisiae deletion strains, locus YNL298W, strain CLA4, stronger effect = lower value 1.03 | S. cerevisiae deletion strains, locus YNL307C, strain MCK1, stronger effect = lower value 1.03 | [16] 1.01 | S. cerevisiae deletion strains, locus YNR052C, strain pop2, stronger effect = lower value 1.01 | S. cerevisiae deletion strains, locus YOL006C, strain TOP1, stronger effect = lower value 1.08 | S. cerevisiae deletion strains, locus YOL012C, strain htz1 0.868 | S. cerevisiae deletion strains, locus YOL147C, strain pex11, stronger effect = lower value 1.01 | S. cerevisiae deletion strains, locus YOR061W, strain CKA2, stronger effect = lower value 1.02 | S. cerevisiae deletion strains, locus YOR069W, strain VPS5, stronger effect = lower value 1 | S. cerevisiae deletion strains, locus YOR136W, strain idh2, stronger effect = lower value 1.02 | S. cerevisiae deletion strains, locus YOR144C, strain elg1, stronger effect = lower value 1.01 | S. cerevisiae deletion strains, locus YOR184W, strain ser1, stronger effect = lower value 1.05 | S. cerevisiae deletion strains, locus YOR316C, strain cot1, stronger effect = lower value 1.02 | [17] 1.03 | [18] 1.01 | S. cerevisiae deletion strains, locus YPR119W, strain clb2, stronger effect = lower value 1.01 | S. cerevisiae deletion strains, locus YPR141C, strain kar3, stronger effect = lower value 1.03 | S. cerevisiae deletion strains, locus YPR163C, strain tif3, stronger effect = lower value 1.03 | S. cerevisiae deletion strains, locus YPR167C, strain met16, stronger effect = lower value 1.02 | S. cerevisiae deletion strains, strain wtn01, stronger effect = lower value 0.994 | S. cerevisiae strains, strain wild type, stronger effect = lower value 1.01
